The text below walks through data of ChEMBL document CHEMBL4513216, “Probing the Open Global Health Chemical Diversity Library for Multistage-Active Starting Points for Next-Generation Antimalarials” (ACS Infect Dis, 2020).

About 8,600 (12%) of roughly 69,000 compounds showed an effect of 50% or more. The sample holds strong results, similar compounds and a random draw of the others, so the mix is not that of the screen.

The subject of this assay is Plasmodium berghei. Description: Screen against P. berghei liver stage (PbLuc), transformed with Luciferase, at 10uM. The class given is functional, HepG2. The conditions noted are these: tested at 10 uM.
On to `Cc1nn(C)c(C)c1-c1cnc(CC2CCNC2)cn1` (centres undefined), for which the INHIBITION is -22.3%.

In the case of `CC(C)CN1C(=O)CC[C@H]2CN(C(=O)Cn3ccc(=O)cc3)CC[C@H]21`, the INHIBITION is listed as 33.9%.

As for `CCOCC(=O)NCC(Cc1cccc(F)c1)n1cccc1` (centres undefined), the INHIBITION stood at 47.2%.

As for `CCCc1nnc(N[C@H](C)c2ccc(OC)cc2)o1`, the INHIBITION is on record as 52.8%.

Turning to `COc1ccc(C)cc1CN1CCCC1Cn1nc(C)nc1C` (centres undefined), the INHIBITION is 25.3%. As for `OC1(CNc2ccc(Br)cn2)CCC1`, the figure is -28.6%; as for `CC(=O)Nc1cnc(-n2ccnc2)nc1`, 13.8%; as for `CS(=O)(=O)NCCCN1CCCCC1c1cc2ccccc2[nH]1` (centres undefined), 52%. Take `CCN1CCC2(CC1)CC(NCc1cccc(C)n1)c1ccccc1O2` (centres undefined): the INHIBITION was -4.88%. As for `COCc1cc(NCc2ccccc2OC)ncn1`, the figure is 12.6%; as for `CN(CC1CC1)c1ccc2ccc(C(=O)NCCN3CCOCC3)cn12`, 23.2%. As for `COCC1c2nnn(C)c2CCN1C(=O)CCc1cccc(OC)c1` (centres undefined), the figure is 52.1%; as for `O=C(COc1ccc2c(c1)OCO2)NCc1ccco1`, 31.135%; as for `CC(C)N1CCN(C(=O)c2ccccc2NCc2cccnc2)CC1`, -9.31%. As for `Cc1c(F)cccc1S(=O)(=O)N(C)CC(C)O` (centres undefined), the figure is -37.6%; as for `CC(C)(O)C1CCN(C(=O)Nc2nc(-c3ccccc3)ns2)CC1`, 58.9%; as for `CCn1ncnc1C1CC(=O)NCc2nc(N3CCCC3)sc21` (centres undefined), -32.5%.

For `COc1cc(CN(C)Cc2ccncc2)c(SC)cc1OC`, the INHIBITION was found to be 39.3%.

As for `COCC(C)(O)CNC(=O)c1cc(-c2cc(OC)ccc2OC)nn1C` (centres undefined), the INHIBITION turned out to be -43.5%. As for `Fc1ccc(C2CN(c3ncnc4[nH]ncc34)CCO2)cc1` (centres undefined), the figure is 40.8%; as for `COC(=O)C(C)(C)NC(=O)c1cnc(C(C)(C)C)s1`, 25.1%. The value for `Cc1ccccc1C(=O)Nc1ccc(OC2CCN(C)CC2)cc1` was 10.7%; that for `CCOCC(O)CN1CCN(C(=O)c2cc(F)cc(F)c2)CC1` (centres undefined) was 3.73%; that for `CCc1nc(C)cn1C(=O)Nc1ccc(C)cc1` was -4.82%. As for `COC(C)(C)CC(C)NCc1cc(-c2ccco2)on1` (centres undefined), the figure is 29.2%.

Consider `CC(=O)Nc1ccc(SCC(=O)NCC2CCCO2)nn1` (centres undefined), for which the INHIBITION is recorded as -4.83%.

As to `Cc1ccc(S(=O)(=O)N2CCC3(CC(C(=O)NC4CCC4)=NO3)C2)cc1` (centres undefined), the INHIBITION was 5.67%. The value for `Cc1ccc2[nH]c([C@H]3CCN(CC4CCCCC4)C3)nc2c1` was 51.9%. As for `O=C(NCc1cccnc1N1CCc2ccccc2C1)c1cnc[nH]1`, the figure is -11.6%; as for `Cc1nccc(-c2cccc(NCC(=O)N3CCCC(C)C3)c2)n1` (centres undefined), 53.9%; as for `O=C(c1n[nH]cc1Cl)N1CCSCC1`, -10.6%.

In the case of `COc1ccc(C(=O)NCc2ccon2)cc1F`, the INHIBITION amounted to 11.6%. In the case of `Cc1ccc(OCCCSC2=NCCN2)cc1`, the INHIBITION was 39.1%.

For the compound `CN(CCCc1cc(-c2ccccc2)no1)S(C)(=O)=O`, the INHIBITION turned out to be -42.55%. As for `CC(=O)N1CCC1c1cc(N2CCSCC2)nc(C)n1` (centres undefined), the figure is 29.5%; as for `O=C1CCSCC(C(=O)N2CCCC2)N1` (centres undefined), 38.5%.

With `O=C1NC(c2cccnc2)=NC12CCN(CCCc1ccccc1)CC2`, the INHIBITION is listed as 58.7%.

As to `COc1nccc(N2CC[C@@H](N3CCCCCC3)[C@H](O)C2)c1C#N`, the INHIBITION is listed as 42.1%.

`COc1ccccc1C1(O)CCCN(C(=O)c2csc(C(C)=O)c2)C1` (centres undefined): the INHIBITION is on record as 36%.

In the case of `CC(c1ccon1)N(C)C(=O)C1CCN(C(=O)C2CCC2)CC1` (centres undefined), the INHIBITION came to 57.5%.

For the compound `O=c1[nH][nH]cc1-c1ccnc(NCCCN2CCOCC2)n1`, the INHIBITION stood at 39.7%. The value for `Cc1cc(Br)ccc1C(=O)N(C)CCNS(C)(=O)=O` was 35.9%.

Turning to `NC(=O)c1cn[nH]c1C1CCCN1C(=O)c1ccccc1` (centres undefined), the INHIBITION was 6.26%. As for `Cc1cc(C)n(CC2CN(CCOc3cccc(C#N)c3)CCO2)n1` (centres undefined), the figure is 20.6%.

With `Cc1ccc(CN2CCC3(CC2)NC(=O)CC3c2ccncc2)cc1C` (centres undefined), the INHIBITION came to 16.6%. As for `Cc1cc(CNC(=O)NC(C)c2ccc(N3CCOCC3)cc2)no1` (centres undefined), the figure is 35.1%; as for `CC(CS(C)(=O)=O)N(C(=O)CCc1cccc(F)c1)C1CC1` (centres undefined), -35%. As for `Cc1ccc(N2CC3(COCCN(Cc4nccs4)C3)OCC2=O)s1` (centres undefined), the figure is -17%; as for `CN1CCCN(C(=O)c2ccnn2-c2ccc3ccccn23)CC1`, 53.9%. As for `O=C(N1CCOCC(O)C1)C1(c2ccc(Cl)cc2)CCC1` (centres undefined), the figure is 0.0996%.

As for `CC(=O)Nc1nc(C(=O)N2CCCC(n3cncn3)C2)cs1` (centres undefined), the INHIBITION worked out at 67.6%. On to `Cn1ccnc1CN1CCCN(C(=O)COC2CCCC2)CC1`, for which the INHIBITION turned out to be -11.4%. Turning to `COc1c(C)cnc(CN2CCn3c(C)nnc3C2)c1C`, the INHIBITION is listed as -7.53%. Turning to `CC(O)CN1CCN(CCOCC(F)(F)F)CC1` (centres undefined), the INHIBITION was -21.2%.
